Data on 1 molecule can be found in PubChem BioAssay (NCATS).

Experiment [1] in a line: Cellular Toxicity (caspase-3) HepG2 (AID 654).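 Further: cells exposed to compound for 16 hours before reading; 0% = DMSO alone and 100% = caspase signal from 100 µM tamoxifen.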 Put shortly:
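Concentration-response AC50 values reflect caspase-3/7 induction in HepG2 cells after 16 hours of compound exposure, quantified by luminescence from liberated aminoluciferin and referenced to 100 uM tamoxifen as full stimulation.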

Experiment [2] in a line: Cellular Toxicity (caspase-3) HUV-EC-C (AID 656).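 Further: 0% = DMSO basal and 100% = 100 µM tamoxifen.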 Put shortly:
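HUV-EC-C endothelial cells, 1000/well, were pre-incubated 5 hr at 37°C, then exposed to compounds for 16 hr at 37°C. Caspase-Glo 3/7 luminescence was read after 20 min at room temperature. AC50 came from Hill fits, normalized to DMSO and 100 uM tamoxifen.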

The nature of experiment [3]: Cellular Toxicity (caspase-3) SHSY5Y (AID 657). In a few lines:
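SH-SY5Y human neuroblastoma cells (1500/well) were treated with compounds for 16 h at 37 °C, then Caspase-Glo 3/7 luminescence was read after 1 h at room temperature. Data normalized to DMSO and 10 uM staurosporine; AC50 from Hill fits.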

Experiment [4] is described as follows: Cellular Toxicity (caspase-3) BJ (AID 658).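 Further: 0% = DMSO basal and 100% = 10 µM staurosporine.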 In a few lines: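 Plated BJ cells (1000/well) rested 5 hr, received compound for 16 hr at 37 °C, then Caspase-Glo 3/7 reagent for 1 hr at room temperature before luminescence reading.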
For experiment [5], the target named is Peroxisome proliferator-activated receptor gamma (Homo sapiens) (UniProt P37231). The experiment is described as follows: qHTS assay for small molecule agonists of peroxisome proliferator-activated receptor gamma signaling (AID 588536; active means well fitted curve in the direction sought with a large enough effect in the signal ratio, with a control signal flat, not every such curve was filed as active; the % refers to the signal ratio;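 further: 0% = DMSO basal wells and 100% = rosiglitazone at 2 µM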). Put shortly:
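Cells were plated and held 6–6.5 h at 37 C, then compounds were added as a titration series. After a further 16 h, CCF4 dye was loaded for 2 h at room temperature and emission at 460/530 nm recorded.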

Experiment [6] deals with Vitamin D3 receptor (Homo sapiens) (UniProt P11473). The experiment is described as follows: qHTS assay for small molecule antagonists of vitamin D receptor signaling (AID 588541; calls by dose curve;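 further: receptor activated by calcitriol during compound treatment; series mostly up to about 77 µM; on the % scale 0 is the no-effect control and ±100 the full control effect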). In a few lines: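 VDR-UAS-bla HEK293T cells (2000/well, 2% charcoal-stripped FBS) were treated with titrated compounds plus 1-alpha,25-dihydroxyvitamin D3 (50 nM or 3 nM final) for 16 h at 37 C. CCF4 beta-lactamase fluorescence was read; Hill fits gave IC50.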
Sequence of Vitamin D3 receptor (Homo sapiens) (P11473 whole entry, looked up): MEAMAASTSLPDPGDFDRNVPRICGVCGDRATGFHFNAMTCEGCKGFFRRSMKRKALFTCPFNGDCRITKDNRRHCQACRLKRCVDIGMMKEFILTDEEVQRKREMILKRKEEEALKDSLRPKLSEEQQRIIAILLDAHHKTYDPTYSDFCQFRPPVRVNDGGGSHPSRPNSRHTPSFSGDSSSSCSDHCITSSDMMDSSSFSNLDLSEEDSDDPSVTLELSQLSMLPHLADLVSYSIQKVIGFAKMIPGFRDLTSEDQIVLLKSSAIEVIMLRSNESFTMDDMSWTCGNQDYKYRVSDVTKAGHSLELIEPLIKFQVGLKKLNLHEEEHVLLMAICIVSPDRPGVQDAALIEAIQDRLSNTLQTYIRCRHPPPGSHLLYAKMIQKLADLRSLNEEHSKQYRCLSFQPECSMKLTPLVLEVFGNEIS
For orientation: In qHTS, concentration-response curves come from the screen itself.

Experiment [7] shares this target. The experiment is described as follows: qHTS assay for small molecule agonists of vitamin D receptor signaling (AID 588543; calls by dose curve;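 further: 0% = DMSO basal and 100% = reference agonist control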). In a few lines: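 GeneBLAzer VDR-UAS-bla HEK293T cells in 2% charcoal-stripped FBS medium were dosed with compound titrations for 16 h at 37 °C; CCF4 β-lactamase readout (405 nm ex, 460/530 nm em). EC50 and efficacy from Hill fits, normalized to 50 nM calcitriol (100%) and DMSO (0%).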

Experiment [8] can be described thus: qHTS assay for small molecule agonists of retinoid X receptor alpha signaling (AID 588544; calls by dose curve;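 on activation: 0% = DMSO basal wells and 100% = reference agonist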). The note with it: HEK293T RXRa-UAS-bla, beta-lactamase reporter, 18 h; 530 nm emission.
For experiment [9], the target named is Retinoic acid receptor RXR-alpha (Homo sapiens) (UniProt P19793). The description is as above.
Sequence of Retinoic acid receptor RXR-alpha (Homo sapiens) (P19793 whole entry, looked up): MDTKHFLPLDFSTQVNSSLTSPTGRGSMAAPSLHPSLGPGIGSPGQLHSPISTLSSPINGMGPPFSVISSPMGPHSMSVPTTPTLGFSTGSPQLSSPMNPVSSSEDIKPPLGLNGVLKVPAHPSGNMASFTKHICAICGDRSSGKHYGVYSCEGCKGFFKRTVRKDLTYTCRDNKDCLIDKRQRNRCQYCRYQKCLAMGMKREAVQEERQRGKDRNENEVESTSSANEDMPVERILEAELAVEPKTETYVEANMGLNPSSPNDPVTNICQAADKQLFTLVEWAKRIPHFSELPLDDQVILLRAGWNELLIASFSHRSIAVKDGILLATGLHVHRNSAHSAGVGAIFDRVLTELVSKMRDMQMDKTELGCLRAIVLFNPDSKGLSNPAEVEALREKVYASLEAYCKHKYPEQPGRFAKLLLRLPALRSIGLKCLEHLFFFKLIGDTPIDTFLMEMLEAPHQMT
In experiment [10] the target is Thyroid hormone receptor beta (Homo sapiens) (UniProt P10828). The experiment is described as follows: qHTS assay for small molecule agonists of thyroid hormone receptor beta signaling (AID 588545; calls by dose curve;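 further: 0% = DMSO only and 100% = 10 nM T3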). In a few lines:
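Compounds were tested as agonists in TR-UAS-bla-GripTite HEK 293 cells. After 18 hrs at 37 C, CCF4 substrate was added and fluorescence read after 2 hrs at room temperature.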

Experiment [11] can be described thus: qHTS assay for small molecule antagonists of retinoid X receptor alpha signaling (AID 588546; active means well fitted inhibition curve with a large enough effect in the signal ratio, with a control signal flat, not every such curve was filed as active; the % refers to the signal ratio;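 further: cells stimulated with 9-cis-retinoic acid as agonist; on the % scale 0 is the no-effect control and ±100 the full control effect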). The settings on record: HEK293T RXRa-UAS-bla, beta-lactamase ratio, antagonist mode; measured here: W530 green channel, cytotoxicity proxy. Put shortly:
(§1)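 Beta-lactamase reporter inhibition, read as CCF4 fluorescence ratio (ex 405, em 460/530 nm) after 2 h at RT. HEK293T UAS-bla cells, 2500/well, were stimulated with 9-cis-RA at 500 or 100 nM final alongside test compound for 18 h at 37 C.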

Experiment [12] addresses Retinoic acid receptor RXR-alpha (Homo sapiens) (UniProt P19793). The experiment is described as above. The note with it: HEK293T RXRa-UAS-bla, beta-lactamase ratio, antagonist mode. Put shortly:
as §1

The target of experiment [13] is Thyroid hormone receptor beta (Homo sapiens) (UniProt P10828). The experiment is described as follows: qHTS assay for small molecule antagonists of thyroid hormone receptor beta signaling (AID 588547; active means well fitted inhibition curve with a large enough effect in the signal ratio, with a control signal flat, not every such curve was filed as active; the % refers to the signal ratio;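 further: cells stimulated with 0.4 nM T3 agonist during compound exposure; series mostly up to about 77 µM; on the % scale 0 is the no-effect control and ±100 the full control effect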). The note with it: TR-UAS-bla HEK293, beta-lactamase ratio, antagonist mode, 18 h. Put shortly: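 TR-UAS-bla GripTite HEK293 cells in 2% charcoal/dextran FBS medium were preincubated 4 h at 37 C, given compound (0.59 nM to 92 uM) plus 0.4 nM T3 (final) for 18 h, then CCF4 for 2 h at RT; Hill fit gave IC50.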
Sequence of Thyroid hormone receptor beta (Homo sapiens) (P10828 whole entry, looked up): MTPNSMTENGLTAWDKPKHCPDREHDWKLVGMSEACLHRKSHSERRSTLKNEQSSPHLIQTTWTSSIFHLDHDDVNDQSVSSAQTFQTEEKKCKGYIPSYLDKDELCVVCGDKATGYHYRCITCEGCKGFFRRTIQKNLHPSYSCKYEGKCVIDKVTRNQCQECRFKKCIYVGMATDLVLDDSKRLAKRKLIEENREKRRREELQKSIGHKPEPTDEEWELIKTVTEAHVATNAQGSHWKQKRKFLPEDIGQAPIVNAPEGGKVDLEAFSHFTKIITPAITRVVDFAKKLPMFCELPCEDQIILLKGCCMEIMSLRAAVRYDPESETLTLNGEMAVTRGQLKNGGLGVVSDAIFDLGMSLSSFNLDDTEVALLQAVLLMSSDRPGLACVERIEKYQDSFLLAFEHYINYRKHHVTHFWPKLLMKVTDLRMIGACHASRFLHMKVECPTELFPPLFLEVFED

Experiment [14] can be described thus: qHTS assay for small molecule activators of the p53 signaling pathway (AID 651743; active means well fitted activation curve with a large enough effect in the signal ratio, not every such curve was filed as active; the % refers to the signal ratio; further: series mostly up to about 92 µM; % of control where 0% means no effect). The settings on record: HCT-116 p53RE-bla, beta-lactamase FRET ratio, 16 h; activation: stronger effect = higher value. Put shortly:
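Here HCT-116 cells with an integrated p53-responsive beta-lactamase gene were incubated with compounds (16 hours, 37 C) after a 5-hour plating period; beta-lactamase activity was detected as fluorescence intensity via B/G FRET substrate.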

Experiment [15] can be described thus: qHTS assay for small molecule activators of the nuclear factor-kappa B (NF-kB) signaling pathway (AID 651749; active means well fitted activation curve with a large enough effect in the signal ratio; the % refers to the signal ratio; further: series mostly up to about 77 µM; % of control where 0% means no effect). The settings on record: NF-kB-bla ME-180 cells, beta-lactamase FRET ratio, 16 h; activation: stronger effect = higher value. In a few lines: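 Beta-lactamase reporter expression, controlled by NF-kB response elements in ME-180 cells, was quantified fluorometrically via FRET disruption; cells at 2,000/well had been incubated with 23 nL test compound for 16 hr.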

Experiment [16] deals with Tumor necrosis factor (Homo sapiens) (UniProt P01375). The experiment is described as follows: qHTS assay to identify small molecules that stimulate Tumor Necrosis Factor-alpha (TNF-alpha) secretion (AID 651757; active means well fitted curve in the direction sought with a large enough effect in the signal ratio; the % refers to the signal ratio; further: 0% is about no effect). Put shortly: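 Using 3000 THP-1 cells per well, compounds and controls were applied for 17 hrs at 37 C. Detection followed with two labeled anti-TNF-alpha antibodies (cryptate donor, XL665 acceptor) for 3 hr at room temperature, measured by TR-FRET.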
Sequence of Tumor necrosis factor (Homo sapiens) (P01375 whole entry, looked up): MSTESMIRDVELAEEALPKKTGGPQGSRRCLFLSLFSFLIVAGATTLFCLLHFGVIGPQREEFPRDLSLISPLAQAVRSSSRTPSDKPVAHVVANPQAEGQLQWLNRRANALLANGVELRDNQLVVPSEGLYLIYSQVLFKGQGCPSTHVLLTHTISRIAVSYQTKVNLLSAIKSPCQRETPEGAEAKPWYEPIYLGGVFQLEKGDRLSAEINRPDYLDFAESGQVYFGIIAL

The nature of experiment [17]: qHTS assay to identify small molecules that stimulate interleukin-8 (IL-8) secretion (AID 651758; active means well fitted activation curve with a large enough effect in the signal ratio; the % refers to the signal ratio; further: 0% is about no effect). Put shortly: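 Quantitative HTS in THP-1 monocytic cells at 2000 cells per well, with 16 hrs compound incubation at 37 C. IL-8 in the medium was then quantified by HTRF immunoassay, read after 1-3 hrs at room temperature.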
Experiment [18] deals with Peroxisome proliferator-activated receptor alpha (Homo sapiens) (UniProt Q07869). The experiment is described as follows: qHTS assay for small molecule agonists of the peroxisome proliferator-activated receptor alpha (PPARalpha) signaling pathway (AID 651778). Further: % of control where 0% means no effect. The note with it: PathHunter PPARalpha complementation, chemiluminescence, 6 h; stronger effect = higher value. Put shortly:
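Cells plated at 2,000/well and held overnight at 37 C, 5% CO2, then compound added by pin tool for 6 hr; after PathHunter detection reagent and 60 min at room temperature, chemiluminescence from enzyme complementation was read.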

The target in experiment [19] is Nuclear receptor ROR-gamma (Homo sapiens) (UniProt P51449). Description: qHTS assay for small molecule antagonists of the retinoid-related orphan receptor gamma (ROR-gamma) signaling pathway (AID 651802).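 Further: CHO cells with doxycycline-induced ROR-gamma expression; luciferase reporter luminescence driven by ROR response element; series mostly up to about 92 µM; on the % scale 0 is the no-effect control and ±100 the full control effect; nearly all actives have a fitted effect of over 60% in size.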 In a few lines:
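Doxycycline-induced reporter activity in engineered CHO cells (TET-inducible ROR, RORE-LUC) was measured by luminescence after 16hr compound exposure at 37C.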

Experiment [20] addresses Nuclear receptor subfamily 1 group I member 2 (Rattus norvegicus) (UniProt Q9R1A7). The experiment is described as follows: qHTS assay for small molecule activators of the rat pregnane X receptor (rPXR) signaling pathway (AID 651751; call rule not given here; further: 0% is about no effect). The note with it: rPXR reporter cells, luciferase (One-Glo), 24 h.

Molecules are shown by their SMILES. Results filed as inconclusive are left out. Calls of active or inactive are those of the source. Unless noted, the call rests on the fitted dose curve; in most records, active means well fitted curve in the direction sought with a large enough effect; inconclusive means small, poorly fitted or top-dose-only effect, or another doubt; inactive means no such curve, though single readings can be large; an effect the other way counts as inactive or inconclusive.

Sequence of Nuclear receptor ROR-gamma (Homo sapiens) (P51449 whole entry, looked up): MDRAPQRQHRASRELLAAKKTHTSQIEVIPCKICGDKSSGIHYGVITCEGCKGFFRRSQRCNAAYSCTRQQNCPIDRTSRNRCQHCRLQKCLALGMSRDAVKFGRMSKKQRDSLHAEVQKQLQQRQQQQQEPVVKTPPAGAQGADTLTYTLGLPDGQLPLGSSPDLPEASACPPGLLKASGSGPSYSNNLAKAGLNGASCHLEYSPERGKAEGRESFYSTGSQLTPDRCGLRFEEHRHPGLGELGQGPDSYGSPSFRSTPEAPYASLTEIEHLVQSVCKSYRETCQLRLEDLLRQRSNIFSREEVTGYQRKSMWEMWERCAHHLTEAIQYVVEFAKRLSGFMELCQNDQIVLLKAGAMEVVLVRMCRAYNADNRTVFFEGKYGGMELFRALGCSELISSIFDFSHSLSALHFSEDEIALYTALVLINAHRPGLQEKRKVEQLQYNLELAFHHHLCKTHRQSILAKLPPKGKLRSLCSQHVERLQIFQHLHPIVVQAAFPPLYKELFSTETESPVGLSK
Sequence of Peroxisome proliferator-activated receptor gamma (Homo sapiens) (P37231 whole entry, looked up): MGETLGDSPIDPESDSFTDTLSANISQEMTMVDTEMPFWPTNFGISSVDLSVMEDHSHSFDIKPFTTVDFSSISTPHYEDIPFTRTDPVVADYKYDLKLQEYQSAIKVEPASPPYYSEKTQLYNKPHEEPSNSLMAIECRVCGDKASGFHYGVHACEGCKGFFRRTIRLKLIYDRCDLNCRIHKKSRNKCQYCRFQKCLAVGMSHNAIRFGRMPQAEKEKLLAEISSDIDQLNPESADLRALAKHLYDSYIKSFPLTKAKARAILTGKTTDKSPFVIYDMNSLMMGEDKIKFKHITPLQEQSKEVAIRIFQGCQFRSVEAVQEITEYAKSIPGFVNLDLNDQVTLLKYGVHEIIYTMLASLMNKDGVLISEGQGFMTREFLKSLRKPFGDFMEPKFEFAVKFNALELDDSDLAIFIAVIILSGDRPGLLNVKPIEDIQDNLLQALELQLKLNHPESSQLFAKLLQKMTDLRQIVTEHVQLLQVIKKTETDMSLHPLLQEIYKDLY
Sequence of Peroxisome proliferator-activated receptor alpha (Homo sapiens) (Q07869 whole entry, looked up): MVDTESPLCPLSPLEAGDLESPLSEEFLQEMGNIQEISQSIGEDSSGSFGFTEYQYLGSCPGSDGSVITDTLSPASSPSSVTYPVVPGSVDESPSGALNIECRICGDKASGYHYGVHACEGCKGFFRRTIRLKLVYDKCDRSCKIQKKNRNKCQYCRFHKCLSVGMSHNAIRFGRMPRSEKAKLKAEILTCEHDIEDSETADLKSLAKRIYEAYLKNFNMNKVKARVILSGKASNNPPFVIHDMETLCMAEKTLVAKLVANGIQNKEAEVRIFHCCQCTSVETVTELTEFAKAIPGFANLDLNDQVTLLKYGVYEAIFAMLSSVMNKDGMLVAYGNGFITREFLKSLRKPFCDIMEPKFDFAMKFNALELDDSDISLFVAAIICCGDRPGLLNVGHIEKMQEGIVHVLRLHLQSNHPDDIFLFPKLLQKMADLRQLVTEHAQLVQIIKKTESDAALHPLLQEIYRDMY
Sequence of Nuclear receptor subfamily 1 group I member 2 (Rattus norvegicus) (Q9R1A7 whole entry, looked up): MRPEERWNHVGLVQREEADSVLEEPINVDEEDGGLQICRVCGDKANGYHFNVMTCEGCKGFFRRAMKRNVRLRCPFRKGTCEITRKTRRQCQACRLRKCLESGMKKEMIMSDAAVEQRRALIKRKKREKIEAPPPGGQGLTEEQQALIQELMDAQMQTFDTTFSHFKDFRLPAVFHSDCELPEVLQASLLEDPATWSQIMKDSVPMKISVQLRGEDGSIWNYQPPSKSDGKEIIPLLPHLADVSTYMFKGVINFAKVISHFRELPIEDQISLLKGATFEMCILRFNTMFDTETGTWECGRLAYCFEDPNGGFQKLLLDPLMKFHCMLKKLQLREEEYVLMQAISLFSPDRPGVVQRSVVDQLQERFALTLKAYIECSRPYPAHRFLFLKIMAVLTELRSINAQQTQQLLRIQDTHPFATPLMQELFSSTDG

`C=CCc1ccc2c(c1)OCO2`: the result in experiment [1], in experiment [2], in experiment [3], in experiment [4], in [5] and in [6] was inactive. Moreover, the molecule was called inactive in experiment [7], in [10] and in [16]. The max response is 1.6% in experiment [8]; -5.37% in experiment [11]; 33.4% (inactive) in experiment [12]; -3.48% (inactive) in experiment [18]; 3.14% (inactive) in [20]. Moreover, the Potency result in [9], in experiment [17] and in experiment [19] was “inactive” throughout. In addition, in [13], the activity change % (negative = inhibition) is -3.5% (inactive). Besides, the values for the activation in experiment [14] and in [15] were -1.35% (inactive) and -0.401% (inactive), respectively.
